PubChem BioAssay AID1508600 (Functional Genomics Laboratory (NCATS/FGL), 2020)
The campaign covered roughly 53,000 sequences. About 3,700 (7%) were called active. This excerpt belongs to a sample that is enriched for actives. Unmarked numbers belong to inactive results.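 Rule for the calls: active = gene knockdowns whose robust z-score for IL-1 alpha signal is at least 2 or at most -2, so actives lie on both sides; inactive = the rest.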

Assay: Components of the Cytosolic LPS Sensing Pathway: Gene Identification via Genome-wide siRNA Screen;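 note: robust z of the log signal after scaling to non-targeting control siRNA wells of the plate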
Conditions: RAW264.7 macrophages, IL-1a HTRF, actives lie on both sides, screened at 100 nM (by protocol), cells primed 5 h with Pam3CSK4 first
Summary of the method: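 Cells (RAW264.7, 1×10^4 per well) were transfected with siRNA at 100 nM and cultured 48h at 37 degrees C. Pam3CSK4 was added for 5 hours; LipidA transfection followed for 24 hour. IL-1a was then measured by HTRF.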
CCAAAGUUUUAUCAGUUUGTT against Gpr87 gave a z-score of 0.653. With GGGAACUUCCUUGAGAAGATT against Mgat4d the z-score was 0.654. For GGAAUUUGAGAUUGAAUGUTT against Katnbl1, the z-score was 0.478. Work on GGGAAGCAUGCAGAACAGCTT against Parg yielded a z-score of -1.42. Sequence CGAGCUGGAUCUGUUUAGATT against Nsmce1 has a z-score of 0.357. CAAGUACAAGCAGUUGACCTT against BC061237 gave a z-score of -0.0958. Work on GGGAGGAUACCUUCUAUGUTT against Atf6b yielded a z-score of -0.43. For CCUACCCUAACCAUUACACTT against Enpp5, the z-score was -0.267. GCAAUAGGCAAUCUGGGAUTT against Olfr52 showed a z-score of 0.504. In the case of GCAGAACCGCCAACCAACATT against Smarcc2, the z-score is reported as -2.03 (active). GGUGCUGCUGAGAUUUUUCTT against Pxt1 gave a z-score of 0.555. Work on GGUUCUCUACAAAGUAAGUTT against Slc35e1 yielded a z-score of -0.0459. Sequence CGGAUUAUUGGUUAGAAAUTT against C230013L11Rik has a z-score of 1.26. With GGACAAGAUGAUCUGCCUATT against Lrrc8a the z-score was 0.722. For CCAGUUUGGUAAUCAUGAATT against Cyb561d2, the z-score was -0.244. With GCUGAAGUAGGGUUUAUUATT against Gdap10 the z-score was 0.786. With GGCUUUUGAGAAUUCAUUCTT against Kcna5 the z-score was 2.75 (active). In the case of GCGCCUUAACCAAGAAGUUTT against Cox18, the z-score is reported as 2.84 (active). GAGACAAUGCAGCAAAAUCTT against Gm839 showed a z-score of -1.13. For GGCUAGUUUUCUCUUAAAUTT against Usp1, the z-score was -3.12 (active). For CCUAGACUUGAACAAACACTT against Lsm12, the z-score was -2.11 (active). With CGAACAUGUACAACAAAGATT against Cacna2d3 the z-score was -0.181. UUUGCUGUCCUUUCUUUCATT against Olfr122 showed a z-score of -1.84. Sequence GCCUUUGAUAAAAGUCCGGTT against Saxo2 has a z-score of -0.93. In the case of GCACUGUGACGAUACAAGATT against Asb1, the z-score is reported as -1.17. With GGAAAAGGUGGCCUACACATT against Rhox11 the z-score was -1.7. With GGAGGUAGAAAUAAAUACUTT against Sva the z-score was 2.01 (active). Work on GGGCCAAACCCAGAACUAUTT against Sema4g yielded a z-score of 1.5. GGGAAAAACUCUGUGUGUATT against Coasy showed a z-score of -0.25. Sequence GCCUUUUGUACUAAGGUCCTT against Zfp715 has a z-score of 1.65. GGCUAUGCAUCUCCUGUCATT against Gata4 showed a z-score of -0.935. In the case of GCUGGGUUAUGAGAUUUCUTT against Tns2, the z-score is reported as 2.26 (active). With UGUGACUAUUGUUACUGUGTT against Olfr1512 the z-score was -1.06. For GCUUUUUUAUGCAUUCCAATT against Rock1, the z-score was 0.575. With GGGAGAUGAUUAGUUCAUUTT against Mad1l1 the z-score was 0.654. CCAUCCUAGCUGUGGUAAGTT against Olfr554 showed a z-score of 1.32. GGUCAAGAGUGCAUUCAAATT against Olfr1445 showed a z-score of 0.266. GGCAGUUAUGAUAAAGAUUTT against Slc25a16 gave a z-score of -0.896. In the case of GGACUACAGUCAUUAUUCATT against Sycp2, the z-score is reported as 3.25 (active). With CGGCAUCAUUCAUUCAUUATT against Pacrgl the z-score was 2.01 (active). In the case of GGGCAACUUUGAGUUCGAATT against Dok2, the z-score is reported as 0.294. GCAAGAAAACCUUAGCUCATT against Trpm2 gave a z-score of -0.518. In the case of “GGAAUUCCCAAGAGAAGGATT against Gk”, the z-score is reported as -5.27 (active). For GCAUUAAGCAAUGGCAUCATT against Cbfa2t2, the z-score was 0.21. GGCUGAUGAUACUUAAACATT against Vmn1r83 gave a z-score of -1.26. GGAACCCAUCUCUCAAGCATT against Atp5g1 showed a z-score of 0.563. For GCUGUUGUUCAAUGCCCUGTT against Olfr392, the z-score was -0.616. Sequence GGAGAGUGCUGUGAAGCCATT against Vegfb has a z-score of -0.943. With GCCGUUAGAAACAAAGUCGTT against Taf3 the z-score was -2.48 (active). GGAUUCGUUCAGCUAAGGGTT against Olfr1023 gave a z-score of 1.29. GGUUGCCAAUGACACUCGGTT against Trak2 showed a z-score of -0.342. With GCUUCCAAGAUGGAACUACTT against Psmb10 the z-score was 0.657. GGGCAUUGUUGAGCACCUUTT against Pgap6 gave a z-score of -1.81. With GGGAUCAGAAAAGUUAACATT against Acaca the z-score was 0.785. GGUACGGUGUUUUGGAUACTT against Fam174a gave a z-score of 0.00664. In the case of GGCCAGAGACAGUUAUCUUTT against Sptssb, the z-score is reported as 2.43 (active). With GGUAGAAGAGAACUGGACATT against Oas1a the z-score was 0.228. With CCAAAAAGUUCAGUGUAAUTT against Rad9b the z-score was -1.09. For GGAACAAAAACUGGUGCGCTT against Emilin2, the z-score was 2.07 (active). GGGCUCAUUGCUAAAACACTT against Sgcg gave a z-score of -0.221. CGACCUGAAAGAUUCGGAATT against Ppara gave a z-score of -1.04. For CCUUUUCCAUGCCUACUCCTT against Bag3, the z-score was 0.339. With GACCUUCGUUAGCAUUACGTT against Pfn1 the z-score was 0.65. In the case of GGAAAUGAAUGGAAAUAGUTT against Ino80c, the z-score is reported as -0.192. For CCAUAGUAGCUACCUUGAUTT against Fam107a, the z-score was 0.537. With GGCACUGUAAAUGUACUCATT against Rbak the z-score was -2.54 (active). Work on GGCGUGAUAGCUGGACUUATT against Eola1 yielded a z-score of 0.439. GCCUGAAUUUAGUGUUAAGTT against Hnmt showed a z-score of 1.72. With GCAUAUCCUAAACACUGUUTT against Pqlc3 the z-score was -0.966. GCCCAAAUGAGACUACUUUTT against Ces1e gave a z-score of -1.24. With GAAGCUGUCCAAGUACGAGTT against Atoh7 the z-score was -0.299. With GGGAACAAGACAACACAGCTT against Adam11 the z-score was 2.03 (active). Work on CCAGUCAUCAUGCUACACGTT against Slc19a3 yielded a z-score of 0.473. “GCAUCAAUUCCCAAACCUUTT against Selenov” gave a z-score of -0.0263. With GGCCUACGAAGUGCAAAGATT against Sipa1l3 the z-score was -0.667. Work on GGCGGUGAUGGAAUGAACATT against Plod2 yielded a z-score of 0.706. GGGUUUGGUCGUAAACAGCTT against Limd2 gave a z-score of -1.06. GGAGAAAGAGAUUCCUAUUTT against Triap1 gave a z-score of -0.818. In the case of GGAGAACCCAUUAAAGAAATT against Amd1, the z-score is reported as 0.408. GCAAAUUUACCUCGGUUUUTT against Olfr46 showed a z-score of 0.388. GGCGAAAGUAAGACAAAGUTT against Ric8a showed a z-score of 0.708. Sequence GGUUGAUUCCAACGACAUCTT against Tinagl1 has a z-score of -0.173. GGAAAGAGAACAUAAAAGATT against Pla2g4a showed a z-score of -0.995. CCUUUUAGUGAAAAUAGCATT against A430010J10Rik gave a z-score of -0.924. GGAUCAUCUCUUUGGGCUGTT against Tmem37 showed a z-score of 0.127. In the case of GCAAAGCCUUACCAUGUAATT against Ighg, the z-score is reported as 1.33. In the case of GGCGAGUUUUCCUCUUCAGTT against Sync, the z-score is reported as 1.08. In the case of GCCAAAGACUCUUAUAAGUTT against Bnc1, the z-score is reported as -0.455. Sequence GGAAAGAGGAAUCAAGAAATT against Slc23a2 has a z-score of -1. For GGUCAUUCCCAUUAAACAGTT against Emc8, the z-score was -2.57 (active). With CCUCAUCAAUCAGCCUAUGTT against Olfr1178 the z-score was -1.83. With GAUGAUUGACGACAUGGAATT against Rgs9bp the z-score was 0.656. With GGAGAGGUCAGAUAGAAAUTT against Zbtb41 the z-score was -2.29 (active). GCAACACAAGUCAUGAAGUTT against Gabpb2 gave a z-score of 0.628. With “CCAUUCUUAGUUCACUAUATT against Rgcc” the z-score was -2.55 (active). In the case of CGGAUCCUACGGAAUUACGTT against Fpgs, the z-score is reported as 0.99. Sequence CCAUCACUACACGAAAUUGTT against Fgf12 has a z-score of 0.176. For GGCUAACUCCUUAAAACCUTT against Aldh18a1, the z-score was -0.372. For GGUGCUUGGGAAUUUUGAUTT against Gpsm2, the z-score was 2.31 (active). UACCCAUUGUCAAGUUGGATT against Grm4 gave a z-score of -0.634. GGAUGAGUUAAGUUUCUCATT against Sh3d19 gave a z-score of -1.57. GCGCACAACAGACUUCUAUTT against Epm2a gave a z-score of 0.0628. GCUAGAUAAACUCUCUCAATT against Cxcr5 showed a z-score of 0.73. Work on GGUCGUAAGACAGUUGUCCTT against 4932438H23Rik yielded a z-score of -0.715. Sequence “CCCUAUGCAAUAUCAAAAUTT against Hnrnpa1” has a z-score of 1.22. With GCCUGUUCGGGAAUCUUACTT against Olfr297 the z-score was 2.42 (active). With GGGCAUAGUGACCAGGUUATT against Fgf14 the z-score was 2.67 (active). For CGUGGUACACUGAAGACUUTT against Mmp1a, the z-score was 2.3 (active).
